Source: PubChem BioAssay (National Center for Advancing Translational Sciences (NCATS))
IL1B secr inh – blocks inflammasome-driven IL-1 beta release. THP-1 LPS/ATP IL-1B secretion, AlphaLISA, 16 h; active compounds read low. AID 743279. activity change, % at 57.5 µM. hit rate 4.7% among 360,000; in the data active = activity change below about -50%; inconclusive = mostly about -30% to -49%
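THP-1 cells pretreated 1 hr with compounds (up to 57.5 uM final), then stimulated with LPS (250 ng/mL final) plus ATP (1.25 mM final); secreted IL-1B measured by AlphaLISA after 16 hr, decreased signal indicating inhibition.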
D3 antag – blocks the human D3 dopamine receptor | P35462 | D3R cells, DiscoveRx beta-arrestin luminescence, antagonist mode; active compounds read low | max response, negative = inhibition, % | hit rate 2.5% among 360,000 | AID 652054; in the data active = max response below about -50%; inconclusive = no clear call, values can overlap the other calls
Target sequence (P35462 whole entry, looked up): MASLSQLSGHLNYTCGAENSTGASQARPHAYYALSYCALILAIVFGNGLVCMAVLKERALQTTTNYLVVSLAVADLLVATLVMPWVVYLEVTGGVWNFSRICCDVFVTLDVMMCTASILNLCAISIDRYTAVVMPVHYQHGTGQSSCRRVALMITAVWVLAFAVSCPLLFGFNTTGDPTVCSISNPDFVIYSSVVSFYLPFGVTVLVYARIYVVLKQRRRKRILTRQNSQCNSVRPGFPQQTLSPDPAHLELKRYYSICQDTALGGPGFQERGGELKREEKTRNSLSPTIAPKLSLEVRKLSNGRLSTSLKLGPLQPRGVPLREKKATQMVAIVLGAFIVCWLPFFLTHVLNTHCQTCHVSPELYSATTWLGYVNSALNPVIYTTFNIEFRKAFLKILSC
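Cells plated overnight at 1500 cells/well, then exposed to library compounds with dopamine controls for 90 minutes at 37 degrees C. DiscoveRx reagent added for 30–60 minutes at room temperature; luminescence read, quantitative HTS format.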
Integrin act MD – activators of alpha7 integrin expression for muscular dystrophy; alpha7betagal myoblasts, beta-gal FDG fluorescence, 48 h; Potency, µM (top dose mostly 38.3 µM), hits mostly activators; hit rate 0.064% among 350,000; note: nearly all actives have a fitted effect of over 60% in size
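Alpha7betagal+/- myoblasts (passage 13) were plated 16-24 hr, then exposed to compounds (1:260 dilution of DMSO stock) for 48 hours at 37C. After MPER lysis, β-galactosidase reporter activity was read as FDG fluorescence (ex 480/em 540) after 30 minutes.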
ATXN viability – viability counter-screen for ATXN expression inhibitors; S2 cells (HEK-293 line with an ATXN2-luciferase reporter) viability, CellTiter-Fluor protease fluorescence, 24 h; AID 651635; Potency, µM (doses to about 56.7 µM), usual class: cytotoxic; hit rate 0.49% among 400,000; note: nearly all actives have a fitted effect of over 40% in size
D3 ag – agonists of human D3 dopamine receptor; D3R DiscoveRx beta-arrestin cells, luminescence, 90 min; hit rate 0.58% among 410,000; AID 652048; P35462; max activation, %; in the data active = max activation above about 30%
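Agonist mode: compounds and dopamine controls were applied to plated cells for 90 min at 37 degrees C after an overnight attachment at 1500 cells/well. Luminescent read-out followed 30 - 60 minutes at room temperature with DiscoveRx detection reagent.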
ATXN2 expr inh – inhibitors of ATXN2 expression; HEK-293 ATXN2-luciferase reporter, luminescence, 24 h; Potency, µM (highest dose often 57 µM), actives largely listed as inhibitors; hit rate 0.72% among 360,000; note: nearly all actives have a fitted effect of over 55% in size
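ATXN2-luciferase reporter cells (luciferase flanked by upstream and downstream ATXN2 gene portions) were treated 24 h at 37 °C with compounds at up to 57 uM. SteadyGlo luminescence gave expression; GF-AFC fluorescence gave viability.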
Each line names hits and unclear results; the compound was inactive in the other large screens. Only some compounds are listed: those with a hit (about 7% of all), similar ones and a draw of the others. Unless noted, calls come from the whole dose curve; as a rule, active = well fitted curve in the direction sought with a large enough effect; inconclusive = small, poorly fitted or top-dose-only effect, or another doubt; inactive = no such curve, though single readings can be large; an effect the other way counts as inactive or inconclusive.

C[C@@H]1CCC(=O)N(CC[C@H](Sc2ccc(Br)cc2)c2ccccc2)CC1	IL1B secr inh -71, D3 antag inconclusive, ATXN viability inconclusive, ATXN2 expr inh inconclusive
c1ccc(C[C@H]2CNCCN2CCc2cccc3ccccc23)cc1	ATXN viability inconclusive, ATXN2 expr inh inconclusive
O=c1c(N=Nc2ccccc2)c[nH]n1-c1ccccc1	D3 antag -62 (no result: ATXN2 expr inh)
CCOCCCNC(=O)Cn1nc(-c2ccc(OC)c(OC)c2)ccc1=O	none (no result: ATXN2 expr inh)
CCOCCCN1C(=O)C(=O)N(CC(=O)N2c3ccccc3NC(=O)CC2C)C1=O (stereo not given)	ATXN viability inconclusive
Cc1ccc(C)c(S(=O)(=O)Nc2ccc(C(=O)NCC(c3ccco3)N3CCCCC3)cc2)c1 (stereo not given)	none
CNS(=O)(=O)c1cccc(C(=O)NCC(c2cccs2)N(C)C)c1 (stereo not given)	D3 antag -72
Cc1nnc(NC(=O)c2nc(S(=O)(=O)Cc3ccccc3C)ncc2Cl)s1	IL1B secr inh -94, D3 antag -50, ATXN viability inconclusive, ATXN2 expr inh inconclusive
Cc1ccc(Nc2cc(C)nc3ccc(C)cc23)cc1	Integrin act MD inconclusive (no result: IL1B secr inh)
C=CCOc1nc2c(c(=O)n(C)c(=O)n2C)n1Cc1ccccc1Cl	D3 ag 36
COc1ccc(S(=O)(=O)N2CCC(C(=O)Nc3ccccc3)CC2)cc1OC	none (no result: IL1B secr inh, D3 antag, Integrin act MD)
CCCCCCCNC(=O)C1(CC2CC(c3cccc(Br)c3)=NO2)CCN(C(=O)CCCCCBr)CC1 (stereo not given)	IL1B secr inh inconclusive, ATXN viability inconclusive, ATXN2 expr inh inconclusive
COc1ccc(C2c3[nH]c4ccccc4c3CCN2Cc2cccn2-c2ncccn2)cc1C (stereo not given)	none
CCN(CC(=O)NCCN1CCOCC1)S(=O)(=O)c1ccc(F)cc1	none
CCOC(=O)[C@]12CCC=C1N(Cc1cccc3ccccc13)C(=O)[C@H](CC(=O)NCc1ccc(OC)c(OC)c1)C2	IL1B secr inh inconclusive, ATXN2 expr inh inconclusive (no result: Integrin act MD, ATXN viability)
COC(=O)c1[nH]c2cc(OC)ccc2c1NC(=O)CCN1CCN(Cc2ccc3c(c2)OCO3)CC1	D3 antag -81
Cc1ccn2c(Cc3ccccc3)c(-c3ccc(Br)cc3)nc2c1	D3 antag inconclusive, ATXN viability 14.1µM
CCCn1c(=O)c(-c2nc3ccccc3[nH]2)c(O)c2ccccc21	none
Cc1ccc(-c2nc3ccccc3[nH]2)cc1NC(=S)NC(=O)c1ccccc1Br	IL1B secr inh -56.2, D3 antag -50.5, ATXN viability inconclusive, ATXN2 expr inh inconclusive
Cc1cc(C)cc(NC(=O)N2CCC(C(N)=O)(N3CCCCC3)CC2)c1	none (no result: IL1B secr inh, D3 antag, Integrin act MD)
COc1ccc(C(=O)C(=NNc2ccccc2)c2ccc(OC)cc2)cc1	IL1B secr inh -55.0, ATXN viability inconclusive
O=c1c2cnn(-c3ccccc3)c2ncn1CCc1ccccc1	none
Cc1nn2c(N3CCN(C)CC3)cc(C(C)(C)C)nc2c1-c1ccccc1	IL1B secr inh -87, ATXN viability inconclusive
Cc1ccc(/C=N/n2c(-c3cccnc3)n[nH]c2=S)s1	IL1B secr inh -53.5
COc1ccc(C(C)C)cc1S(=O)(=O)Nc1cccnc1	none (no result: ATXN2 expr inh)
CCn1c(CC(=O)Nc2ccc(Cl)cc2)nnc1SCC(=O)N1CCOCC1	ATXN viability inconclusive
COc1ccc2c(c1)OC[C@H]1[C@H]2N2C(=O)CN(Cc3ccccc3)C(=O)[C@@]2(C)[C@H]1c1ccccc1	IL1B secr inh -54
Cc1ccc(C(=O)Nc2ccc(C)c(S(=O)(=O)Nc3ccccc3Cl)c2)s1	IL1B secr inh -62
O=C(NCc1ccccc1)c1ccc(CSc2ccccc2)o1	IL1B secr inh -91
CCN(CC)S(=O)(=O)c1cc(NC(=O)CSc2nc3c(cc2C#N)C(=O)CC(C)(C)C3)ccc1C	IL1B secr inh -57, ATXN viability inconclusive, D3 ag 34, ATXN2 expr inh inconclusive
Cc1ccc(NC(=O)CN(C)S(=O)(=O)c2ccc3nc(C)sc3c2)c(C)c1	none (no result: IL1B secr inh, D3 antag, Integrin act MD, ATXN viability, ATXN2 expr inh)
COc1ccc(/C=C2\SC(N)=NC2=O)cc1	none
CCOc1cc(N2CCOCC2)c(OCC)cc1NC(=O)C(C)(C)C	none
Cc1ccc(-c2csc(C3=C(O)CN(NC(=O)c4ccco4)C3=N)n2)cc1	none
CCCCCCCCCCOC(=O)Cn1c(COc2cccc(C)c2)[n+](C)c2ccccc21	IL1B secr inh -97
CSc1nc(=O)n(-c2ccccc2)c(C)c1C(C)=O	D3 ag 34
CC(C)c1nnc(NC(=O)c2nc(S(=O)(=O)Cc3ccccc3F)ncc2Cl)s1	IL1B secr inh -95, D3 antag -51, ATXN viability 7.1µM, ATXN2 expr inh 10µM
Cc1ccc(SCCN2CCC(NC(=O)OCc3ccccc3)CCC2=O)cc1 (stereo not given)	none
O=C(c1cc(C2CC2)nc2ccccc12)N1N=C(C(F)F)CC1(O)C(F)F (stereo not given)	none
C/C(=N\NC(=S)NCc1ccccc1)c1ccc(C(C)(C)C)cc1	D3 antag inconclusive
Cc1cc(F)ccc1-c1cc(C(=O)NC2CCCCC2)[nH]n1	IL1B secr inh inconclusive, D3 antag -83.3 (no result: Integrin act MD)
Cc1ccc(-c2cnc(N)n2C)cc1C	D3 antag -101.2
CCOC(=O)C1(Cc2cccc(Cl)c2)CCCN(C(=O)CCOC)C1 (stereo not given)	none
CN1CCC(=O)N(CCSc2ccc(Br)cc2)CC1	D3 antag -56
Cc1cc(C)cc(NC(=O)Cc2ccc(NC3=NC4CS(=O)(=O)CC4S3)cc2)c1 (stereo not given)	none
CC(C)n1c(Sc2nccn2C)nc2c1c(=O)n(C)c(=O)n2C	Integrin act MD inconclusive
Cc1ccc(S(=O)(=O)N2[C@@H](c3ccc(F)cc3)C(C(=O)O)=CC[C@H]2c2cccc(C)c2)cc1	D3 antag inconclusive
Cc1ccc(Nc2c(-c3ccc(C)cc3)nc3ccc(C)cn23)cc1	none (no result: IL1B secr inh, D3 antag, Integrin act MD)
Cc1ccc(-n2c(-c3ccccc3)c[nH]c2=S)cc1	D3 ag 41
O=C(NCCc1ccccc1)c1nccc2ccccc12	none
O=C(Nc1nc2cc3c(cc2s1)OCCO3)C1=COCCO1	IL1B secr inh -53, ATXN2 expr inh inconclusive
CC(=O)NC(c1ccc(C)cc1)c1cc(Cl)c2cccnc2c1O (stereo not given)	D3 antag -79, ATXN2 expr inh 11µM
Cc1ccnc2c1ccc1c(C)ccnc12	IL1B secr inh inconclusive, D3 antag -100, ATXN2 expr inh 5.3µM (no result: ATXN viability)
OC(CNC1CCCC1)COc1ccccc1Br (stereo not given)	none (no result: ATXN2 expr inh)
CCSc1nc(=O)n(-c2ccccc2)c(C)c1C(C)=O	D3 antag inconclusive
CCC(CC)C(=O)OCc1cc(=O)n2nc(C3CC3)sc2n1	D3 ag 45.1 (no result: IL1B secr inh, D3 antag, Integrin act MD)
COCc1[nH]nc2c1C(c1ccc(OC)c(OC)c1)C(C#N)=C(N)O2 (stereo not given)	IL1B secr inh inconclusive
CCOc1ccc(NC(=O)CN(C)C(=O)/C=C/c2ccc(S(=O)(=O)N3CCCCCC3)cc2)cc1OCC	none
